Reference: PubChem BioAssay AID1159580 (chemical genetic matrix, 2015)
Several values for one entry are separate records, joined by “and”; a condition that tells them apart may be missing. Equal entries are not always repeated. Among all 5,500 compounds or so, about 2,000 (36%) were called active. Roughly 18% stayed inconclusive and do not appear here. Cut-off read from the data, not from the text of the source: active = normalized growth mostly below about 0.91 (no sharp cut-off); inconclusive = no clear call, values can overlap the other calls; inactive = mostly above about 0.92. Some of the results follow.

Test: chemical genetic growth profiling, strain panel (AID 1159580);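 note: tested at 20 µM; growth read once vehicle control cultures reached saturation at 30 °C; 1 = growth at the plate median or of vehicle wells; lower values mean less growth of the strain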
Conditions: S. cerevisiae deletion strains, growth OD

Measured: normalized growth

NC(=O)c1cc[n+](CC2=C(C(=O)O)N3C(=O)C(NC(=O)C(c4ccccc4)S(=O)(=O)[O-])C3SC2)cc1 (centres undefined)
inactive: locus YAL013W, strain DEP1, active compounds read low 0.983 | locus YAL021C, strain ccr4, active compounds read low 1.01 | locus YAL026C, strain drs2, active compounds read low 0.997 | locus YAL030W, strain snc1, active compounds read low 1.01 | locus YBL061C, strain skt5, active compounds read low 0.994 | locus YBR009C, strain hhf1, active compounds read low 1.02 | locus YBR021W, strain FUR4, active compounds read low 0.97 | locus YBR023C, strain chs3, active compounds read low 0.997 | locus YBR171W, strain sec66, active compounds read low 1 | locus YBR229C, strain ROT2, active compounds read low 0.989 | locus YBR231C, strain swc5, active compounds read low 1 | locus YBR279W, strain paf1, active compounds read low 0.993 | locus YCL011C, strain gbp2, active compounds read low 1.02 | locus YCL016C, strain dcc1, active compounds read low 1.01 | locus YCL029C, strain bik1, active compounds read low 0.992 | locus YCL069W, strain vba3, active compounds read low 1.02 | locus YCR088W, strain abp1, active compounds read low 0.987 | locus YDL005C, strain med2, active compounds read low 0.998 | locus YDL035C, strain GPR1, active compounds read low 0.989 | locus YDL040C, strain nat1, active compounds read low 1 | locus YDL074C, strain BRE1, active compounds read low 1.02 | locus YDL101C, strain DUN1, active compounds read low 0.994 | locus YDL134C, strain PPH21, active compounds read low 0.973 | locus YDL185W, strain tfp1, active compounds read low 0.995 | locus YDL192W, strain arf1, active compounds read low 0.984 | locus YDR001C, strain nth1, active compounds read low 0.99 | locus YDR069C, strain doa4, active compounds read low 0.98 | locus YDR101C, strain arx1, active compounds read low 1 | locus YDR137W, strain rgp1, active compounds read low 1.02 | locus YDR150W, strain NUM1, active compounds read low 0.988 | locus YDR159W, strain sac3, active compounds read low 0.997 | locus YDR162C, strain NBP2, active compounds read low 0.981 | locus YDR195W, strain ref2 0.988 | locus YDR297W, strain sur2, active compounds read low 1 | locus YDR318W, strain mcm21, active compounds read low 0.986 | locus YDR334W, strain swr1, active compounds read low 0.994 | locus YDR335W, strain msn5, active compounds read low 0.984 | locus YDR388W, active compounds read low 0.992 | locus YDR392W, strain spt3, active compounds read low 1.04 | locus YDR502C, strain sam2, active compounds read low 0.987 | locus YEL003W, strain gim4, active compounds read low 0.985 | locus YEL037C, strain rad23, active compounds read low 0.999 | locus YEL061C, strain CIN8 (second series), active compounds read low 0.99 | locus YEL061C, strain CIN8, active compounds read low 0.994 | locus YER015W, strain faa2, active compounds read low 1.02 | locus YER016W, strain bim1, active compounds read low 0.99 | locus YER110C, active compounds read low 0.986 | locus YER111C, strain swi4, active compounds read low 0.995 | locus YER155C, strain BEM2 (second series), active compounds read low 0.986 | locus YER155C, strain BEM2, active compounds read low 0.978 | locus YER167W, strain BCK2, active compounds read low 0.98 | locus YFR010W, strain ubp6, active compounds read low 0.974 | locus YGL078C, strain dbp3, active compounds read low 0.988 | locus YGL086W, strain mad1, active compounds read low 0.978 | locus YGL167C, strain pmr1, active compounds read low 0.984 | locus YGL173C, strain kem1, active compounds read low 1.01 | locus YGL227W, strain vid30, active compounds read low 1.01 | locus YGL240W, strain doc1, active compounds read low 0.997 | locus YGL248W, strain PDE1, active compounds read low 0.976 | locus YGL253W, strain hxk2, active compounds read low 0.992 | locus YGR078C, strain PAC10, active compounds read low 1.01 | locus YGR135W, strain pre9, active compounds read low 0.957 | locus YGR229C, strain SMI1, active compounds read low 0.958 | locus YGR252W, strain gcn5, active compounds read low 0.937 | locus YHR013C, strain ard1, active compounds read low 1 | locus YHR027C, strain rpn1, active compounds read low 1.01 | locus YHR030C, strain SLT2, active compounds read low 0.986 and 1.08 | locus YHR079C, strain IRE1 (second series), active compounds read low 0.996 | locus YHR079C, strain IRE1, active compounds read low 1.11 | locus YHR094C, strain hxt1, active compounds read low 0.984 | locus YHR129C, strain ARP1, active compounds read low 0.988 | locus YHR142W, strain chs7, active compounds read low 0.993 | locus YHR200W, strain rpn10, active compounds read low 0.986 | locus YIL066C, strain RNR3, active compounds read low 0.995 | locus YIL073C, strain SPO22, active compounds read low 0.96 | locus YIL125W, strain kgd1, active compounds read low 0.992 | locus YIR030C, strain dcg1, active compounds read low 0.99 | locus YJL092W, strain hpr5, active compounds read low 0.995 | locus YJL095W, strain BCK1 (second series), active compounds read low 0.99 | locus YJL095W, strain BCK1, active compounds read low 1.02 and 1.05 | locus YJL115W, strain asf1, active compounds read low 0.988 | locus YJL129C, strain trk1, active compounds read low 0.962 | locus YJL134W, strain LCB3, active compounds read low 0.985 | locus YJL154C, strain vps35, active compounds read low 0.998 | locus YJL164C, strain tpk1, active compounds read low 1.02 | locus YJL166W, strain qcr8, active compounds read low 1 | locus YJL168C, strain set2, active compounds read low 0.998 | locus YJL187C, strain SWE1 (second series), active compounds read low 1.01 | locus YJR043C, strain POL32, active compounds read low 0.993
